Screens as filed in PubChem BioAssay.
CYP2C9 activ: CYP2C9 (human) activation; P11712; recombinant CYP2C9, luciferin-H conversion, luminescence; hits give high values; factor 1 = untreated enzyme, 0 = blocked; activation factor at 5 µM; 96,000 compounds, 1.4% hits; AID 1024;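 active = activation factor of 2 or more for CYP2C9 at a 5 µM dose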;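 also: 0 = sulfaphenazole-blocked wells and 1 = vehicle-only wells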
F-actin modifier: modifiers of cytoskeleton assembly | inhibition, % at 2 µM | HUVEC TNFa F-actin phalloidin imaging, high content | 91,000 compounds, 0.18% hits;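 active = inhibition above the batch mean plus 3 SD and confirmed as a hit by visual image inspection, cut at about 30% in these data, passing the limit was not always enough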
CYP2C9 inhib: human CYP2C9 inhibition | P11712 | CYP2C9 Supersomes, luciferin-H conversion, luminescence | inhibition, % at 5 µM | 96,000 compounds, 20% hits | AID 777;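 active = blocking of liver enzyme CYP2C9 beyond about 50% at 5 µM, limit read from the data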
CYP2C19 inh: human CYP2C19 inhibition. P33261. CYP2C19 Supersomes, luciferin-H EGE luminescence, 30 min. inhibition, % at 5 µM. 96,000 compounds, 21% hits. AID 778;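 active = CYP2C19 inhibition above a set limit at 5 µM in the primary screen, cut at about 50% in these data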;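 also: plate controls were negative control wells for no effect and 2.5 mM tranylcypromine positive control for full effect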
Target sequence (P33261 whole entry, looked up): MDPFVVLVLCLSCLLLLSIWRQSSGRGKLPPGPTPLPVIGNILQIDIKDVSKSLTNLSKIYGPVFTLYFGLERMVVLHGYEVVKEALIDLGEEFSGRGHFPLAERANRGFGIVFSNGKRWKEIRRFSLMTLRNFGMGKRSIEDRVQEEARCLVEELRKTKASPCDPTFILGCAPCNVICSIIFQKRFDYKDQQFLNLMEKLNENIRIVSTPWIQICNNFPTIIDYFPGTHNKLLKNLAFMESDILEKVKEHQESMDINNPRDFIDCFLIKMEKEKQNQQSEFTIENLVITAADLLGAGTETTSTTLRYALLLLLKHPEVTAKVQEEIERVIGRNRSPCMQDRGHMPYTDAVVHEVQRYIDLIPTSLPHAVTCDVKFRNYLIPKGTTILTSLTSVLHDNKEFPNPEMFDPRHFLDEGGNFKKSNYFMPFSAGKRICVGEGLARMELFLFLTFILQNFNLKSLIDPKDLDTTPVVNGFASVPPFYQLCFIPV
CYP2C19 activ: increases human CYP2C19 enzyme activity | P33261 | recombinant CYP2C19, luciferin-H EGE luminescence; hits give high values; 0 = fully inhibited enzyme, 1 = untreated enzyme | activation factor at 5 µM | 96,000 tested, under 10 active | AID 1025;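 active = activation factor of at least 2 at 5 µM in the primary screen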;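 also: 0 = wells with 2.5 mM tranylcypromine and 1 = vehicle-only wells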
E-sel TNF inh: blocks E-selectin expression induced by TNF alpha | HUVEC TNFa-induced E-selectin immunofluorescence, high content | inhibition, % at 2 µM | 120,000 compounds, 0.71% hits | AID 1246;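 active = inhibition above the batch mean plus 3 SD, and confirmed as a hit on visual image review, cut at about 43% in these data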;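 also: 0% = TNF-stimulated DMSO wells and 100% = unstimulated control wells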
The depositor's hits bear a star; / = no result shown. The list is not random: actives were taken first. Their share in the collection is about 22%.

SMILES | CYP2C9 activ | F-actin modifier | CYP2C9 inhib | CYP2C19 inh | CYP2C19 activ | E-sel TNF inh
Cc1ccc(NC2=C(Cl)C(=O)OC2OC(=O)c2ccco2)cc1 (stereo not drawn) | 0.1 | / | 91* | 50* | 0.5 | 3
CC1=C(C(N)=O)C(c2ccccc2)n2nc(-c3cccc(C)c3)nc2N1 (stereo not drawn) | 1 | -17 | -4 | 50* | 0.5 | 21
Cn1c(=O)n(CCc2ccccc2)c(=O)c2c1nc1n2CCCN1CCc1ccccc1 | 0.1 | -44 | 93* | 92* | 0.1 | -26
Cc1ccc2c(ccn3cc4c(c(=O)n(C)c(=O)n4C)c23)c1 | / | / | / | / | / | -18
C/C(CC1(O)C(=O)N(Cc2ccccc2)c2ccccc21)=N\O (stereo not drawn) | 0.9 | 6 | 8 | 50* | 0.5 | /
CCn1c(NCc2ccccn2)nc2ccccc21 | / | -10 | / | / | / | 20
COc1ccc(OC)c(S(=O)(=O)Nc2ccc(Oc3ccccc3)cc2)c1 | 0.2 | -10 | 82* | 97* | 0 | -21
COc1ccc(NC(=O)CSc2nc3ccccc3cc2Cc2ccccc2)cc1 | 0.7 | -10 | 33 | 85* | 0.1 | 1
COc1cc(/C=C/C(=O)NNc2c(F)c(F)cc(F)c2F)ccc1OC(F)F | 0.9 | 14 | 8 | 73* | 0.3 | 9
COc1ccc(-c2nnc3sc(CCN4C(=O)c5ccccc5C4=O)nn23)cc1 | 0.7 | 21 | 32 | 22 | 0.8 | /
Cc1ccccc1S(=O)(=O)Cc1ccc(C(=O)NCc2cccnc2)o1 | 0.3 | -3 | 67* | 98* | 0 | 38
CCOC(=O)c1cc(C(=O)OCC)cc(-n2c(C)cc(C(=O)CN3CCOCC3)c2C)c1 | 0.6 | 21 | 36 | 22 | 0.8 | -11
CNC(=O)N(C1=NCC(C)(C)S1)c1ccc(F)c(Cl)c1 | 0.5 | -12 | 51* | 91* | 0.1 | /
COc1ccccc1C1CC(c2cccs2)=Nc2ccccc2S1 (stereo not drawn) | 0.2 | 1 | 80* | 90* | 0.1 | -7
COc1ccc(S(=O)(=O)N2CCCC(C(=O)NCCC3=CCCCC3)C2)cc1 (stereo not drawn) | 1.5 | 28 | -46 | -9 | 1.1 | -22
OC1(C(F)(F)F)CC(O)(C(F)(F)F)n2nc(-c3ccccc3)cc2N1 (stereo not drawn) | 0.9 | 10 | 5 | 15 | 0.8 | /
N#C/C(=C\c1cn[nH]c1-c1ccc(Cl)cc1)C(=O)NCc1ccccc1 | 0.1 | -4 | 88* | 88* | 0.1 | -80
CCNc1nc(-c2cc(C)n(Cc3ccco3)c2C)cs1 | / | / | / | / | / | -5
O=C1Nc2ccc(S(=O)(=O)N3CCCC3)c3cccc1c23 | 0.6 | -2 | 41 | 83* | 0.2 | 18
COC(=O)c1ccccc1NC(=O)C1CC(=O)N(c2ccc(C)cc2)C1 (stereo not drawn) | 0.4 | / | 57* | 29 | 0.7 | 48
O=C(c1cc2ccccc2oc1=O)N(Cc1ccccc1)CC1CCCO1 (stereo not drawn) | / | 12 | / | / | / | 28
CCOC(=O)C1CCN(C(=O)Cn2cc(C(=O)C3CC3)c3ccccc32)CC1 | 1.3 | 0 | -30 | -16 | 1.2 | -12
Cc1ccc(Sc2sc(=O)n(C)c2S(=O)(=O)c2ccc(C)cc2)cc1 | / | / | / | / | / | -9
COc1ccc(Cl)cc1NC(=O)N1CCN(C2CCCCC2)CC1 | 1.9 | -15 | -93 | 83* | 0.2 | -27
O=C(NCc1cccnc1)C1c2ccccc2C(=O)N1C1CCCCCC1 (stereo not drawn) | 0.8 | 17 | 20 | 68* | 0.3 | /
SMILES | CYP2C9 activ | F-actin modifier | CYP2C9 inhib | CYP2C19 inh | CYP2C19 activ | E-sel TNF inh
COc1ccc(S(=O)(=O)N[C@@H](CC(C)C)C(=O)O)cc1 | 0.9 | -30 | 10 | 7 | 0.9 | -3
Cc1ccc(S(=O)(=O)NCCOC(=O)Nc2sc(=S)n(C)c2C)cc1 | 1 | 5 | -3 | 73* | 0.3 | 6
CCCCn1c(-c2ccccc2)cnc1SCC(=O)NCCc1ccc(OC)c(OC)c1 | 0.1 | / | 90* | 96* | 0 | /
Cc1cc(C)n(-c2nc3ccccc3nc2N2CCCCCC2)n1 | 0.8 | -16 | 16 | 75* | 0.2 | 5
CCOC(=O)C1CCCN(c2ncnc3c2[nH]c2cccc(OC)c23)C1 (stereo not drawn) | 0.5 | 3 | 47 | 63* | 0.4 | /
CCCS(=O)(=O)n1nc(-c2ccc(C)cc2)cc1N | 0.3 | -1 | 67* | 91* | 0.1 | 5
CS(=O)(=O)N(CC(=O)N1CCN(Cc2ccccc2)CC1)C1CCCCC1 | 1.2 | 1 | -19 | -14 | 1.1 | 10
